Where a name gives a salt, the structure may show the parent alone.
The compounds below were run on Saccharomyces cerevisiae BY4741 SeMeCo community (assay: z-score of subpopulation abundance vs DMSO median, subpopulation auxotrophic for M; higher = larger share of this subpopulation than in DMSO controls). Conditions: 10 µM; 24 h; SM minimal medium; subpopulation (auxotrophy): M.
Experimental: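 Fluorescent four-plasmid SeMeCo (self-establishing metabolically cooperating S. cerevisiae BY4741 community; plasmids pH-mRuby2, pL-mWasabi, pU-eCFP, pM-TagRFP657) was grown 24 h in minimal SM medium with each Selleck FDA-approved drug at 10 µM in 384-well plates. Cells were fixed and imaged by high-content confocal microscopy. For each auxotrophic subpopulation (and the prototroph), a z-score gives the deviation from the DMSO vehicle-control population median.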
`C[C@]12CC[C@@H]3c4ccc(O)cc4CC[C@H]3[C@@H]1CC[C@@H]2O` [Estradiol] was tested, and the “z-score of subpopulation abundance” value was 0.4.
For `O=C(O)c1cc(-c2ccc(F)cc2F)ccc1O` [Diflunisal], the “z-score of subpopulation abundance” value was -2.15.
In the case of `CS(=O)(=O)c1ccc([C@@H](O)[C@@H](CF)NC(=O)C(Cl)Cl)cc1` [Florfenicol], the “z-score of subpopulation abundance” value is reported as -1.1.
`CCCCCCCCCC(=O)N[C@@H](Cc1c[nH]c2ccccc12)C(=O)N[C@H](CC(N)=O)C(=O)N[C@@H](CC(=O)O)C(=O)N[C@@H]1C(=O)NCC(=O)N[C@@H](CCCN)C(=O)N[C@@H](CC(=O)O)C(=O)N[C@H](C)C(=O)N[C@@H](CC(=O)O)C(=O)NCC(=O)N[C@H](CO)C(=O)N[C@@H]([C@H](C)CC(=O)O)C(=O)N[C@@H](CC(=O)c2ccccc2N)C(=O)O[C@@H]1C` [Daptomycin] was tested, and the “z-score of subpopulation abundance” value was 0.17.
`C[C@@H](O)[C@H]1C(=O)N2C(C(=O)O)=C(SCCNC=N)C[C@H]12` [Imipenem] was tested, and the “z-score of subpopulation abundance” value was 0.92.
In the case of `CCCOc1ccc2[nH]c(NC(=O)OC)nc2c1` [Oxibendazole], the “z-score of subpopulation abundance” value is reported as 0.43.
For `COc1ccc2cc(CCC(C)=O)ccc2c1` [Nabumetone], the “z-score of subpopulation abundance” value was 0.05.
In the case of `Oc1ccc(C2CNCCc3c2cc(O)c(O)c3Cl)cc1` (stereo not given) [Fenoldopam mesylate], the “z-score of subpopulation abundance” value is reported as 1.31.
With `Cc1nnc(SCC2=C(C(=O)O)N3C(=O)[C@@H](NC(=O)Cn4cc(Cl)c(=O)c(Cl)c4)[C@H]3SC2)s1` [Cefazedone] the “z-score of subpopulation abundance” value was 0.65.
In the case of `CC1=C[C@H]2C(=O)O[C@H]3C[C@@H](C/C=C(\C)C[C@@H](C)/C=C/C=C4\CO[C@H](/C1=N\O)[C@@]42O)O[C@@]1(CC[C@H](C)[C@@H](C)O1)C3.CC[C@H]1O[C@]2(CC[C@@H]1C)C[C@@H]1C[C@@H](C/C=C(\C)C[C@@H](C)/C=C/C=C3\CO[C@@H]4/C(=N\O)C(C)=C[C@@H](C(=O)O1)[C@]34O)O2` [Milbemycin Oxime], the “z-score of subpopulation abundance” value is reported as -1.4.
For `O=c1[nH]cnc2c1ncn2[C@@H]1O[C@H](CO)[C@@H](O)[C@H]1O` [Isoprinosine], the “z-score of subpopulation abundance” value was -0.21.
For `CO/N=C1\C[C@]2(C[C@@H]3C[C@@H](C/C=C(\C)C[C@@H](C)/C=C/C=C4\CO[C@@H]5[C@H](O)C(C)=C[C@@H](C(=O)O3)[C@]45O)O2)O[C@H](/C(C)=C/C(C)C)[C@H]1C` [Moxidectin], the “z-score of subpopulation abundance” value was -0.74.
With `C[C@]12CC[C@@H]3c4ccc(O)cc4CC[C@H]3[C@@H]1CC[C@@H]2OC(=O)CCC1CCCC1` [Estradiol Cypionate] the “z-score of subpopulation abundance” value was -0.43.
With `O=C(Nc1ccc(Oc2ccc(Cl)cc2)c(Cl)c1)c1cc(I)cc(I)c1O` [Rafoxanide] the “z-score of subpopulation abundance” value was -0.29.
With `CCCCCCCCCC(=O)NC1C(Oc2c3cc4cc2Oc2ccc(cc2Cl)C(OC2OC(CO)C(O)C(O)C2NC(C)=O)C2NC(=O)C(NC(=O)C4NC(=O)C4NC(=O)C(Cc5ccc(c(Cl)c5)O3)NC(=O)C(N)c3ccc(O)c(c3)Oc3cc(O)cc4c3)c3ccc(O)c(c3)-c3c(OC4OC(CO)C(O)C(O)C4O)cc(O)cc3C(C(=O)O)NC2=O)OC(CO)C(O)C1O` (stereo not given) [Teicoplanin] the “z-score of subpopulation abundance” value was 0.97.
With `O=C1CCc2cc(OCCCCc3nnnn3C3CCCCC3)ccc2N1` [Cilostazol] the “z-score of subpopulation abundance” value was -0.68.
`CCOC(=O)C1=C(COCCN)NC(C)=C(C(=O)OC)C1c1ccccc1Cl` (stereo not given) [Amlodipine Besylate] was tested, and the “z-score of subpopulation abundance” value was 5.2.
`CC1=C(C(=O)O)N2C(=O)[C@@H](NC(=O)[C@H](N)C3=CCC=CC3)[C@H]2SC1` [Cefradine] was tested, and the “z-score of subpopulation abundance” value was -0.36.
For `CN1C2CCCC1CC(NC(=O)c1nn(C)c3ccccc13)C2` (stereo not given) [Granisetron], the “z-score of subpopulation abundance” value was 1.71.
`C=C[C@]1(C)C[C@@H](OC(=O)CSC(C)(C)CNC(=O)[C@H](N)C(C)C)[C@]2(C)[C@H](C)CC[C@]3(CCC(=O)[C@H]32)[C@@H](C)[C@@H]1O` [Valnemulin HCl] was tested, and the “z-score of subpopulation abundance” value was 0.05.
In the case of `O=C(O[C@@H]1C[C@@H]2C[C@H]3C[C@H](C1)N2CC3=O)c1c[nH]c2ccccc12` [Dolasetron Mesylate], the “z-score of subpopulation abundance” value is reported as 0.81.
For `Cc1cc(C)nc(O)n1.O=C(Nc1ccc([N+](=O)[O-])cc1)Nc1ccc([N+](=O)[O-])cc1` [Nicarbazin], the “z-score of subpopulation abundance” value was -0.21.
`COc1cc(NC(C)CCCN)c2ncccc2c1` (stereo not given) [Primaquine Diphosphate] was tested, and the “z-score of subpopulation abundance” value was 1.17.
For `CCOc1cc(NC(C)=O)ccc1C(=O)OC` [Ethopabate], the “z-score of subpopulation abundance” value was 0.39.
In the case of `N=C(N)NC(=O)c1nc(Cl)c(N)nc1N` [Amiloride HCl dihydrate], the “z-score of subpopulation abundance” value is reported as 3.23.
In the case of `CN(C)CCCN1c2ccccc2Sc2ccccc21` [Promazine hydrochloride], the “z-score of subpopulation abundance” value is reported as 0.15.
For `CC1(C)S[C@@H]2[C@H](NC(=O)Cc3ccccc3)C(=O)N2[C@H]1C(=O)O` [Benzylpenicillin potassium], the “z-score of subpopulation abundance” value was -0.08.
With `COc1ccnc(C[S+]([O-])c2nc3cc(OC(F)F)ccc3[nH]2)c1OC` (stereo not given) [Pantoprazole sodium] the “z-score of subpopulation abundance” value was 0.43.
`N/C(=N\N=C\c1ccc(Cl)cc1)N/N=C/c1ccc(Cl)cc1` [Robenidine Hydrochoride] was tested, and the “z-score of subpopulation abundance” value was 9.06.
For `CN(C)CCN1C(=O)c2cccc3cc(N)cc(c23)C1=O` [Amonafide], the “z-score of subpopulation abundance” value was 0.34.
For `CC(C)c1nc(N(C)S(C)(=O)=O)nc(-c2ccc(F)cc2)c1/C=C/[C@@H](O)C[C@@H](O)CC(=O)O` [Rosuvastatin Calcium], the “z-score of subpopulation abundance” value was -1.93.
With `NC(=N\CCCCCC/N=C(N)/N=C(\N)Nc1ccc(Cl)cc1)/N=C(\N)Nc1ccc(Cl)cc1` [Chlorhexidine diacetate] the “z-score of subpopulation abundance” value was -2.47.
For `CN[C@@H]1[C@H](O[C@H]2[C@H](O[C@H]3[C@H](O)[C@@H](O)[C@H](N=C(N)N)[C@@H](O)[C@@H]3N=C(N)N)O[C@@H](C)[C@]2(O)C=O)O[C@@H](CO)[C@H](O)[C@H]1O` [Streptomycin sulfate], the “z-score of subpopulation abundance” value was -0.43.
For `NC(=O)N1c2ccccc2C=Cc2ccccc21` [Carbamazepine], the “z-score of subpopulation abundance” value was -0.29.
`O=C1c2cccc3c2[C@H](CCC3)CN1[C@@H]1CN2CCC1CC2` [Palonosetron HCl] was tested, and the “z-score of subpopulation abundance” value was -0.37.
`COC(=O)C1=C(C)NC(C)=C(C(=O)OCC(C)C)C1c1ccccc1[N+](=O)[O-]` (stereo not given) [Nisoldipine] was tested, and the “z-score of subpopulation abundance” value was 0.83.
With `C[N+]1(C)[C@@H]2CC[C@H]1C[C@@H](OC(=O)C(O)c1ccccc1)C2` (stereo not given in full) [Homatropine Methylbromide] the “z-score of subpopulation abundance” value was -0.38.
`CCOc1ccc(NC(C)=O)cc1` [Phenacetin] was tested, and the “z-score of subpopulation abundance” value was 0.1.
In the case of `CO/N=C(\C(=O)N[C@@H]1C(=O)N2C(C(=O)O)=C(COC(N)=O)CS[C@H]12)c1ccco1` [Cefuroxime sodium], the “z-score of subpopulation abundance” value is reported as 0.78.
`Cc1ccc(S(=O)(=O)NC(=O)NN2CC3CCCC3C2)cc1` (stereo not given) [Gliclazide] was tested, and the “z-score of subpopulation abundance” value was 0.04.
